{
  "source": "PubChem BioAssay (NCATS)",
  "note": "Records with an inconclusive call do not appear. Calls of active or inactive are those of the source. The call rests on the fitted dose curve; in most records, active means well fitted inhibition curve with a large enough effect; inconclusive means small, poorly fitted or top-dose-only effect; inactive means flat fitted curve, though single readings scatter. On the % scale 0 is the no-effect control and ±100 the full control effect.",
  "data": [
    {"target": "Calcium and integrin-binding protein 1 (Homo sapiens) (UniProt Q99828)", "sequence (Q99828 whole entry, looked up)": "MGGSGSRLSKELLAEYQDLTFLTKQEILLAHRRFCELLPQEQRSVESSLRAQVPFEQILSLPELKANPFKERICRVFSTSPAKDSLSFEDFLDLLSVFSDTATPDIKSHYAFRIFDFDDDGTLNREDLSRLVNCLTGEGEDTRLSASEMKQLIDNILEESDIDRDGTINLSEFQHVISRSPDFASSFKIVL", "assay": "Primary qHTS for Identification of Calcium Integrin Binding Protein 1 (CIB1) Competitor (AID 1508620); further: top concentration of the series differs between compounds", "settings": "CIB1-GST / FITC-alphaIIb peptide fluorescence polarization; series mostly up to 114 µM; activity change, negative = inhibition: at the top concentration", "how_it_was_run": "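Fluorescence polarization competition: GST-tagged CIB1 (1 uM final) preincubated with compound 15 min at room temperature, then FITC-labelled alphaIIb peptide (100 nM final) added. After 15 min at room temperature, polarization read at Ex 480/Em 540.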", "values": [
      {"smiles": "COc1ccc(-c2cnc(N3CCC(C(N)=O)CC3)s2)cc1OC", "activity change, negative = inhibition": "-2.06% (inactive)"},
      {"smiles": "O=C1CCc2cc(S(=O)(=O)Nc3ccc4ccccc4c3)ccc2N1", "activity change, negative = inhibition": "-6.37% (inactive)"},
      {"smiles": "O=C1c2ccccc2NC(c2ccc(-c3ccc(Br)cc3)o2)N1O", "note": "(stereo not drawn)", "activity change, negative = inhibition": "-16.9% (inactive)"},
      {"smiles": "CC(C)c1ccccc1-c1ncc(F)c(NCc2ccc(-c3cccnc3)s2)n1", "activity change, negative = inhibition": "-0.0334% (inactive)"},
      {"smiles": "CCOC(=O)C1CCN(C(=O)C(C)(C)NC(=O)Nc2cccc(C(=O)OC)c2)CC1", "activity change, negative = inhibition": "-16.4% (inactive)"},
      {"smiles": "Cc1cc2c(s1)c(C#N)c(C(=O)NCc1ccccc1F)n2C", "activity change, negative = inhibition": "-1.97% (inactive)"},
      {"smiles": "Cc1ccc(C[C@H](C(=O)O)N2C(=O)c3ccc(C(=O)O)cc3C2=O)c(C)c1", "activity change, negative = inhibition": "-1.39% (inactive)"},
      {"smiles": "CC(=O)N1CCN(C(=S)Nc2cc(C)ccn2)CC1", "activity change, negative = inhibition": "-6.92% (inactive)"},
      {"smiles": "COc1cc(OC)cc(-c2nnc3n2N=C(c2ccc(OC)c(OC)c2)CS3)c1", "activity change, negative = inhibition": "-6.1% (inactive)"},
      {"smiles": "Cc1ccc(NS(=O)(=O)c2cc3c(cc2-c2ccccc2)NC(=O)CO3)cc1C", "activity change, negative = inhibition": "4.27% (inactive)"},
      {"smiles": "c1ccc(CNCc2nnc(-c3cc4ccccc4[nH]3)o2)cc1", "activity change, negative = inhibition": "-4.47% (inactive)"},
      {"smiles": "Cc1cc(C)cc(Cn2ncc3c4sc(C)cc4n(C)c3c2=O)c1", "activity change, negative = inhibition": "11.8% (inactive)"},
      {"smiles": "Cc1cccc(CNc2ncnc3ccc(-c4cccc(Cl)c4)cc23)c1", "activity change, negative = inhibition": "-1.97% (inactive)"},
      {"smiles": "Oc1ccc(CNc2ccccc2Cl)c2cccnc12", "activity change, negative = inhibition": "14.3% (inactive)"},
      {"smiles": "O=S(=O)(c1ccc2c(c1)OCCO2)N1C[C@@H]2C[C@H]1CN2S(=O)(=O)c1c(F)cccc1F", "activity change, negative = inhibition": "-0.1% (inactive)"},
      {"smiles": "Cc1cc(-c2nnc3n2CCCCC3)c(C)n1-c1cccc(C(F)(F)F)c1", "activity change, negative = inhibition": "2.31% (inactive)"},
      {"smiles": "COc1cc(C2Nc3ccccc3C(=O)N2Cc2ccccc2)ccc1OCc1ccc(NC(C)=O)cc1", "note": "(stereo not drawn)", "activity change, negative = inhibition": "-0.0571% (inactive)"},
      {"smiles": "O=C(Nc1ccc(F)c(C(F)(F)F)c1)Nc1cccc(-c2ccncc2)n1", "activity change, negative = inhibition": "6.89% (inactive)"},
      {"smiles": "CN(C)c1cccc(-c2csc(N3CCC(C(N)=O)CC3)n2)c1", "activity change, negative = inhibition": "-15.9% (inactive)"},
      {"smiles": "Cc1cc2c(s1)c1cnn(Cc3c(F)ccc(Cl)c3F)c(=O)c1n2C", "activity change, negative = inhibition": "-0.826% (inactive)"},
      {"smiles": "Cc1ccc(NS(=O)(=O)c2cc3c(cc2N(C)CCN(C)C)NC(=O)CC3)cc1C", "activity change, negative = inhibition": "3.27% (inactive)"},
      {"smiles": "Cc1c(C(=O)OCC(C)(C)C)[nH]c2c1C(=O)CC(c1ccco1)C2", "note": "(stereo not drawn)", "activity change, negative = inhibition": "-14% (inactive)"},
      {"smiles": "Cc1cnc(-c2ccccc2C(C)C)nc1NCc1ccc(C(N)=O)cc1", "activity change, negative = inhibition": "2.75% (inactive)"}
    ]}
  ]
}
